From PubChem BioAssay
In the library only some 0.9% were active in any assay of this set; here they are far more common.
TR-FRET SRC-2 ct: counter-screen for PPARgamma SRC-2 recruitment agonists: TR-FRET artefact. stronger effect = higher value. TR-FRET ratio at 8 µM. hit rate 0.4% among 200,000. AID 1049
PPARg SRC-1 ag: agonists of human PPARgamma SRC-1 coactivator recruitment; PPARgamma-SRC-1 coactivator recruitment biochemical assay; hit rate 0.41% among 200,000; activation, % at 8 µM; AID 631; P37231; in the data active = activation above about 19%;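 note: 0% = DMSO and 100% = reference agonist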
Target sequence (P37231 whole entry, looked up): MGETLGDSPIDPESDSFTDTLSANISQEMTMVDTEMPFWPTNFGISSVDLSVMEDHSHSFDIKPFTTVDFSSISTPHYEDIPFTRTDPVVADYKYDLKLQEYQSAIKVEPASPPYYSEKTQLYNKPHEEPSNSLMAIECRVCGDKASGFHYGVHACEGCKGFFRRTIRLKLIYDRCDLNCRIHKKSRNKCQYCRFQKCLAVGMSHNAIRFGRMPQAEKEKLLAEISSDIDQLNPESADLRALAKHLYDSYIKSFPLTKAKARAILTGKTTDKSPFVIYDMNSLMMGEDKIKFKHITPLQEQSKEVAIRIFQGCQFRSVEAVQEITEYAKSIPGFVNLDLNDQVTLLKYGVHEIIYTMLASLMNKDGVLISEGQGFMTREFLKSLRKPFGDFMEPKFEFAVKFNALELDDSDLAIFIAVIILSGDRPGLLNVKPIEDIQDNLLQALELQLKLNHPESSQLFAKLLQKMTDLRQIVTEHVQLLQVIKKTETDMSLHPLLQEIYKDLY
PPARg SRC2 recr: promotes SRC-2 coactivator recruitment by human PPARgamma; AID 1032; P37231; PPARgamma LBD-SRC-2 recruitment, biochemical; hit rate 0.34% among 200,000; activation, % at 8 µM; in the data active = activation above about 22%;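 note: 0% = vehicle and 100% = reference agonist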
SRC3 TRFRET art: flags TR-FRET format artefacts in PPARgamma SRC-3 recruitment agonist screen; TR-FRET artefact counter-screen, PPARgamma/SRC-3 format; stronger effect = higher value; TR-FRET ratio at 8 µM; hit rate 0.39% among 99,000; AID 1048
SRC1 TRFRET art: flags TR-FRET format artefacts in PPARgamma SRC-1 recruitment agonist screen; TR-FRET ratio at 8 µM; hit rate 0.34% among 99,000; TR-FRET detection artefact counter-screen, emission ratio; stronger effect = higher value; AID 1051; in the data active = TR-FRET ratio above about 2300
PPARg SRC3 recr: promotes SRC-3 coactivator recruitment by human PPARgamma. P37231. biochemical PPARgamma/SRC-3 coactivator recruitment assay. activation, % at 8 µM. hit rate 0.26% among 200,000; in the data active = activation above about 23%;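 note: 0% = DMSO and 100% = reference agonist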
Starred values were filed as active, the others as inactive; . = no result given. Cut-off read from the data, not from the text of the source, unless noted: active = TR-FRET ratio above about 2000; inactive = the rest.

SMILES | TR-FRET SRC-2 ct | PPARg SRC-1 ag | PPARg SRC2 recr | SRC3 TRFRET art | SRC1 TRFRET art | PPARg SRC3 recr
O=C(CSc1nnc(-c2ccc(F)cc2)c2ccccc12)Nc1cccc(Cl)c1 | 2527* | 4 | 4 | 3308* | 2670* | 5
COc1ccc(Nc2cc(C)c3ccccc3n2)cc1 | 1594 | 13 | -3 | 1923 | 1815 | -2
NS(=O)(=O)c1ccc(NC(=S)NCc2ccc(Cl)cc2)cc1 | 1569 | -3 | 4 | . | . | 30*
Nc1nc2ccc(N3CCOCC3)cc2s1 | 1575 | 25* | 7 | . | . | 8
CC1CCC2C(=O)N(c3ccc(C(=O)NCc4ccccc4)cc3)C(=O)C2C1 (configuration not stated) | 1537 | 6 | 10 | 1822 | 1786 | 4
CCOc1cc(CNc2ccc(N3CCCC3)cc2)cc(Cl)c1OC | 2050* | 11 | 16 | 1773 | 2142 | 5
CC1=NN(C(=O)Cn2ccc([N+](=O)[O-])n2)C(O)(C(F)(F)F)C1 (configuration not stated) | 1853 | 5 | 23* | 1855 | 1973 | 4
CCCSc1nc(C)nc2c1c(=O)n(C)c(=O)n2C | 1545 | 24* | 0 | . | . | -2
COc1ccccc1-n1c(-c2ccc(Cl)cc2)c[nH]c1=S | 1708 | 6 | 3 | 1567 | 1652 | 4
CCCNC(=S)Nc1ccc(Cl)cc1Cl | 1574 | -1 | -6 | 1474 | 2059 | 5
CCOc1ccc(NC(=S)N(CCN2CCOCC2)Cc2cc3cc4c(cc3[nH]c2=O)OCCO4)cc1 | 1697 | 8 | 5 | 1620 | 1884 | -6
CC1(C)Cc2c(C#N)c(SCc3ccccc3)nc(N3CCOCC3)c2CO1 | 1710 | 11 | 2 | . | . | -7
Cc1ccc(S(=O)(=O)N2CCCN(c3nc4cc(C)ccc4cc3C#N)CC2)cc1 | 3009* | -4 | -5 | . | . | 11
O=C(O)c1ccccc1/C=N/N1CCN(C2c3ccccc3-c3ccccc32)CC1 | 1579 | 4 | 11 | 1672 | 1708 | 1
Cc1nn(-c2ccccn2)c2c1-c1nc(N3CCOCC3)ncc1CC2 | 1572 | 22* | 1 | . | . | -6
CC1=NN(C(C#N)c2cccc([N+](=O)[O-])c2)C(C)(C)C1 (configuration not stated) | 1675 | 6 | 2 | 1778 | 1831 | 2
CCCc1nnc(NC(=O)C(CC)OC(=O)c2cc(C)nc3ccccc23)s1 (configuration not stated) | 1601 | -6 | 7 | . | . | 4
O=C(CCCn1c(=O)[nH]c2ccc(Br)cc2c1=O)NCc1ccc(Cl)cc1 | 1480 | 31* | 9 | 1575 | 3045* | -3
CC(C)Oc1ccc(C(=O)NCc2cccs2)cc1 | 1648 | -2 | 6 | . | . | 5
COc1ccc2cc(Br)ccc2c1CC(=O)NC(C)(C)C | 2017* | 10 | 14 | 2048 | 2214 | 17
CC(=O)NC1=NC(=O)/C(=C/c2cc(C)n(-c3ccc(NC(C)=O)cc3)c2C)S1 | 1615 | 3 | 5 | 2601* | 1777 | 24*
Nc1ccccc1C#CCCCCO | 1361 | -5 | -7 | 2204* | 1639 | 20
O=C1N=C(N2CCc3ccccc3C2)S/C1=C\c1cccc(O)c1 | 1419 | -2 | -1 | 1709 | 1627 | -2
O=C(Nc1cccc(NS(=O)(=O)c2ccc(S(=O)(=O)NC3CC3)cc2)c1)c1ccccn1 | 1559 | 23* | 7 | . | . | -2
COc1ccc(Cl)cc1N1C(=N)SCC1=O | 1414 | -14 | -10 | 1684 | 1530 | 1
SMILES | TR-FRET SRC-2 ct | PPARg SRC-1 ag | PPARg SRC2 recr | SRC3 TRFRET art | SRC1 TRFRET art | PPARg SRC3 recr
O=C(NCc1ccccc1)c1ccc(-c2ccc(F)cc2)o1 | 1473 | -3 | 7 | . | . | -3
C=CCn1c(=O)c2ccccc2n2c(SCC(=O)c3ccccc3)nnc12 | 1556 | 8 | 1 | . | . | 27*
CCN(CC)S(=O)(=O)c1ccc(N2CCOCC2)c(NC(=O)c2cc(-c3ccccn3)nc3ccccc23)c1 | 1811 | 6 | 8 | 2191* | 2421* | 1
C=CCn1c(SCc2ccc(C(=O)OC)cc2)nnc1-c1sc(N)nc1C | 1972* | 12 | 2 | 1516 | 1914 | 5
CCOC(=O)c1sc2nc(CC(=O)OC)nc(NCc3ccc(F)cc3)c2c1C | 3064* | 8 | 57* | . | . | -1
Cc1ccc(NC(=O)c2sc3nc(C)nc(N4CCN(c5ccccn5)CC4)c3c2C)c(C)c1 | 2163* | 4 | -3 | 2659* | 3496* | -2
